Compound activity (PubChem BioAssay)
Sampled rows, rich in hits. Any-hit rate of the full collection: about 7.4%.
SMN2 splice enh: qHTS Assay for Enhancers of SMN2 Splice Variant Expression; HEK293 SMN2-luciferase splicing reporter, luminescence, 30-36 h; Potency, µM (titrated, usually from 46.1 µM), for the others: at the highest dose activity change, positive = activation, hits mostly activators; 210,000 tested, 2.8% active; AID 1458, 2008; also: % of control where 0% means no effect; nearly all actives have a fitted effect of over 55% in size
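HEK293 cells carry an SMN2 minigene-luciferase reporter in which exon 7 inclusion puts luciferase in frame. Cells were seeded at 2000 cells/well, attached for 10-12 hours, then exposed to compounds for 30-36 hours at 37C before ONE-Glo luminescence.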
ELG1 genotox: qHTS screen for small molecules that induce genotoxicity in human embryonic kidney (HEK293T) cells expressing luciferase-tagged ELG1; 330,000 tested, 1.3% active; HEK293T ELG1-luciferase reporter, luminescence, 16 h; Potency, µM (top dose mostly 46 µM), inactives show at the highest dose activity change, positive = activation, usual class: activators; also: % of control where 0% means no effect; nearly all actives have a fitted effect of over 60% in size
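Screening used a luciferase reporter fused to human ELG1 in HEK293T cells. Luminescence was read on a CCD plate imager after 16 hr exposure and 30 min ONE-Glo incubation.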
FLuc counter: qHTS profiling assay for firefly luciferase inhibitor/activator using purifed enzyme and Km concentrations of substrates (counterscreen for miR-21 project); purified FLuc, Km substrates, luminescence inhibition; Potency, µM (highest dose often 57.5 µM), without a hit: at the highest dose activity change, negative = inhibition, usual class: inhibitors; 360,000 tested, 6.9% active; AID 588342, 2011;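 also: plate controls were vehicle for no effect and reference inhibitor for full effect; nearly all actives have a fitted effect of over 55% in size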
Target sequence (P08659 whole entry, looked up): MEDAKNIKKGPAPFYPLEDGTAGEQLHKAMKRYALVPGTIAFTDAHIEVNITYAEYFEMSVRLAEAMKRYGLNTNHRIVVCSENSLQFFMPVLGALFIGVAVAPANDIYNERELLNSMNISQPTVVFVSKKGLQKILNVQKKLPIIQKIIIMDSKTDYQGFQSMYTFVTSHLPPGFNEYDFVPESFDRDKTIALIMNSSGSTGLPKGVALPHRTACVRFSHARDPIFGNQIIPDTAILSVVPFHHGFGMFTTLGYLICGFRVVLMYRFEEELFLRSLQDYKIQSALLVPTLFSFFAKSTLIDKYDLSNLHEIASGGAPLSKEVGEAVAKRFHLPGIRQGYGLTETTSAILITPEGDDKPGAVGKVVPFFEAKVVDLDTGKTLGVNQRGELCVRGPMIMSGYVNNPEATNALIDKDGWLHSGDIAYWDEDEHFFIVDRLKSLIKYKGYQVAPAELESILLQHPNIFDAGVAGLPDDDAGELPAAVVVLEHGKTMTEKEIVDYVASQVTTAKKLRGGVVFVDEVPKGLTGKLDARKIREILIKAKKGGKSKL
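Biochemical qHTS of compounds, final roughly 60 µM downward over six points, against 10 nM purified firefly luciferase using Km concentrations of substrates (10 uM D-luciferin, 10 uM ATP) in Tris acetate pH 7.5 buffer; luminescence output.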
NPC1 promoter act: qHTS Assay for NPC1 Promoter Activators; Potency, µM (top dose mostly 9.22 µM), for inactives: at the top dose activation, hits mostly activators; Huh7 NPC1 promoter luciferase reporter, 24 h; 320,000 tested, 2.4% active; AID 485313, 2010; also: % of control where 0% means no effect; nearly all actives have a fitted effect of over 60% in size
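Huh7 cells stably carrying NPC1 promoter–luciferase, plated in Opti-MEM with 10% FBS for 2 h, were exposed to compound in DMSO for 24 h at 37 °C; luciferase reagent was added for 10 min and luminescence read.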
KinaseGlo FLuc: Counterscreen for Luciferase (Kinase-Glo TM) Inhibition; Luciferin 4-monooxygenase (Photuris pensylvanica), Q27757; Kinase-Glo luciferase, ATP luminescence, 8 min; Potency, µM (top dose mostly 38.3 µM), for the others: top-dose activity change, negative = inhibition, most hits filed as inhibitors; 200,000 tested, 0.28% active; also: % is scaled to controls: 0 for no effect and ±100 for the full control effect; nearly all actives have a fitted effect of over 60% in size
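Compounds were added to a substrate mix at pH 7.2 (50 mM imidazole, 10 uM ATP, within the enzyme's linear range), followed by Kinase-Glo detection reagent; luminescence was measured after 8 minutes at ambient temperature.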
Rab9 prom act: qHTS Assay for Rab9 Promoter Activators | Huh7 Rab9 promoter-luciferase reporter, luminescence, 24 h | Potency, µM (series often up to 9.22 µM), inactives show at the top dose activation, negative = inhibition, actives largely listed as activators | 320,000 tested, 2.8% active | AID 485297, 2010; also: % of control where 0% means no effect; nearly all actives have a fitted effect of over 60% in size
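Luminescence read-out: Huh7 cells stably expressing Rab9-luciferase, treated 24 h with compound at 37 °C, then lysed with luciferase reagent for 10 min at ambient before reading.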
Numbers without * were called inactive; ? = inconclusive; . = no result shown; [ ] = dose if it differs, or a comment. Calls follow the shape of the dose curve; as a rule, active = well fitted curve in the direction sought with a large enough effect; inconclusive = small, poorly fitted or top-dose-only effect, or another doubt; inactive = no such curve, though single readings can be large; an effect the other way counts as inactive or inconclusive. Potency is read from the fitted curve at half-maximal effect.

SMILES | SMN2 splice enh | ELG1 genotox | FLuc counter | NPC1 promoter act | KinaseGlo FLuc | Rab9 prom act
COc1ccccc1NC(=O)CCCCCN1C(=O)c2cccc([N+](=O)[O-])c2C1=O | . | 0% | 1% | 1% | . | 0%
COc1ccc(Cl)cc1NC(=O)c1ccc2c(c1)CCCN2S(C)(=O)=O | -7% | . | 0% | . | . | .
Cc1ccc(NC(=O)c2ccc([N+](=O)[O-])cc2)cc1S(=O)(=O)N(C)C | 1% | 0% | ? | ? | 2% | ?
O=C1C=CC2=C3c4cc(O)c(O)cc4C[C@@]3(O)COC2=C1 | -20% | . | . | . | -2% | .
COc1ccc2c3c(c(=O)oc2c1)C1O[C@](c2ccsc2)(Cc2ccccc21)O3 | . | . | -7%[11.5 µM] | -1%[1.84 µM] | . | 0%[1.84 µM]
COC(=O)/C=c1/sc2n(c1=O)CCN=2 | -8% | 0% | 2% | 0% | 11% | 1%
Cc1cc(/C(N)=N/OC(=O)Nc2ccc(Cl)cc2)no1 | . | ? | 19µM* | 10% | . | ?
O=C(CSc1ccccn1)Nc1ccc2c(c1)C(=O)c1ccccc1C2=O | 10µM* | 16µM* | ? | 2.8µM* | 2% | 4µM*
Nc1ccc(N=Nc2ccc(N)cc2)cc1 | 14µM* | ? | 7.6µM* | ? | -1% | ?
COc1ccc(NC(=O)COc2ccc(-c3ccccc3)cc2)cc1 | . | 3% | 1% | -7% | . | 2%
O=[N+]([O-])c1ccccc1S(=O)(=O)Nc1ccc(-c2ccc(N3CCCC3)nn2)cc1 | . | 20% | -28% | -2% | . | 26%
COc1ccc2nc(NC(=O)C3COc4ccccc4O3)sc2c1 (stereo not given) | 13µM* | ? | 3µM* | 1.6µM* | 1% | 3.2µM*
O=C(Nc1nc2ccccc2s1)c1cnccn1 | 6.3µM* | 0.46µM* | 2.1µM* | 1.1µM* | 7.9µM* | 0.32µM*
O=C(Cc1c(F)cccc1Cl)Nc1nc2ccccc2s1 | -6% | 9% | 27µM* | 20% | 1% | ?
C=C[C@@H](C1=CC(=O)C(OC)=C(OC)C1=O)c1ccccc1 | 0% | . | . | . | 3% | .
CCOc1ccc2nc(SCC(=O)N3CCN(C(=O)c4ccco4)CC3)sc2c1 | -14% | -9% | 17µM* | 0% | -3% | -6%
NC(=NCc1ccco1)NC(=O)c1ccc(Cl)cc1 | . | ? | 17µM* | ? | . | ?
COc1ccc(/C=N/n2c(=S)n(C)c3ccccc32)cc1OC | -30% | 3% | ? | 1% | -1% | -3%
Cc1cc(/C=N\NC(=O)c2cccs2)c(C)n1-c1ccc2ncccc2c1 | ? | ? | 1.3µM* | 2.8µM* | -11% | 1.8µM*
CC1=C(C(=O)Nc2ccccc2C)C(c2ccccn2)n2nc(SCc3ccccc3F)nc2N1 (stereo not given) | -1% | . | -2% | . | . | .
COc1ccc(/C=C(/C#N)C(=O)NC2CCCCC2)cc1Br | -24% | 1% | -13% | -3% | -4% | 0%
CCOC(=O)c1ccc(NC(=O)C2C3CCCCC32)cc1 (stereo not given) | . | 23% | 15µM* | ? | . | ?
Cn1cc(CNC(=O)c2cc(-c3ccc(Br)cc3)nc3ccccc23)cn1 | . | -10% | ? | 8% | . | 0%
Cc1ccc(C(=O)Nc2nnn(C)n2)cc1 | ? | ? | 17µM* | 29% | -6% | ?
CCOC(=O)c1sc(Nc2nc3c(OC)cccc3s2)nc1C | ? | ? | 6.7µM* | ? | -8% | ?
SMILES | SMN2 splice enh | ELG1 genotox | FLuc counter | NPC1 promoter act | KinaseGlo FLuc | Rab9 prom act
Cc1cc(C)nc(NC(=S)NC(=O)c2ccccc2)n1 | . | 3% | 1% | ? | . | ?
C=C1C2=CC(=O)OC(c3ccoc3)[C@]2(C)CCC1[C@]1(C)C=CC(=O)C(C)(C)C1CC(=O)OC (stereo not given in full) | -2% | . | . | . | -6% | .
Cc1ccc(OCc2ccoc2C(=O)O)cc1C | 3% | 5% | 19µM* | 0% | -3% | -3%
COc1ccc(OC(=O)COc2cccc(C)c2)cc1 | . | -2% | 15µM* | 1% | . | 3%
CN(C)c1ccc(NC(=S)NC(=O)/C=C/c2ccc(Cl)cc2)cc1 | 44% | 11% | 4.8µM* | 16% | 2% | 21%
COc1ccc2c(C)c(CC(=O)NCCc3ccc(Cl)cc3)c(=O)oc2c1C | 17% | . | 2% | . | . | .
Cc1ccc(NC(=O)N2CC3CCCN3c3ccccc32)c(C)c1 (stereo not given) | . | . | -11% | . | . | .
Cc1ccc(-c2cc3ccccc3nc2N)cc1 | . | ? | 3µM* | 5µM* | . | ?
CCOc1ccc(CNC(=O)c2cnc3sc(N(CC)CC)nn3c2=O)cc1OC | . | . | -2% | . | . | .
CCOc1ccc(NC(=O)Cn2cc(C(=O)c3ccc(CC)cc3)c(=O)c3ccc(C)nc32)cc1 | . | . | 0% | . | . | .
CCOc1ccc(N2CC(NC(=O)c3ccc(S(=O)(=O)N4CCCCC4)cc3)CC2=O)cc1 (stereo not given) | . | . | 1% | . | . | .
Brc1ccc(/C=N/Nc2ccccc2)cc1 | 29% | ? | 17µM* | 18% | -4% | ?
COc1ccc(-c2nnc(N(C)C(=O)C3CCCO3)s2)cc1 (stereo not given) | 11µM* | ? | 13µM* | 2.5µM* | 1% | 2µM*
COc1ccc(-c2cn3c(C)c(C(=O)NC(C)(C)C)sc3n2)cc1 | . | ? | 5.4µM* | 2µM* | . | 0.63µM*
CCc1nnc2n1N(C(C)=O)C(c1ccc(C(C)(C)C)cc1)=C(C(C)=O)S2 | . | . | -3% | . | . | .
Cc1ccc(CCNS(=O)(=O)c2c(C)nc3sc(C)c(C)n3c2=O)cc1 | . | . | 4% | . | . | .
O=C(NCCCc1nc2ccccc2n1Cc1ccccc1F)c1ccco1 | -12% | . | -7% | . | . | .
CN(C)c1ccc(CNc2ccccn2)cc1 | . | ? | 13µM* | ? | . | ?
Nc1nnnn1/N=C/c1ccc(Br)cc1 | . | ? | 0% | 3% | . | 0%
Cc1c(C)n(Cc2ccccc2)c2ccc(C(=O)OCCN(C)C)cc12 | . | 1% | 21µM* | 1% | 0% | -12%
CCOC(=O)c1c(C)oc2c1cc(NS(=O)(=O)c1ccc(C)cc1)c1ccccc12 | 0% | . | ? | . | . | .
NS(=O)(=O)c1ccc(N=Nc2c(O)ccc3ccccc23)cc1 | 8% | -10% | -2% | 7% | -5% | 7%
